40 molecules from PubChem BioAssay (Tox21) can be followed below.

Inconclusive results are not listed. Calls of active or inactive are those of the source. Calls follow the shape of the dose curve; as a rule, active = well fitted activation curve with a large enough effect in the signal ratio in the repeat runs (not every such curve was filed as active); inconclusive = weak or mixed curves, or effect the other way; inactive = no such curve, though single readings can be large or run the other way; the % refers to the signal ratio.
% is scaled to controls: 0 for no effect and ±100 for the full control effect.

Peroxisome proliferator-activated receptor gamma (Homo sapiens), sequence (P37231 whole entry, looked up): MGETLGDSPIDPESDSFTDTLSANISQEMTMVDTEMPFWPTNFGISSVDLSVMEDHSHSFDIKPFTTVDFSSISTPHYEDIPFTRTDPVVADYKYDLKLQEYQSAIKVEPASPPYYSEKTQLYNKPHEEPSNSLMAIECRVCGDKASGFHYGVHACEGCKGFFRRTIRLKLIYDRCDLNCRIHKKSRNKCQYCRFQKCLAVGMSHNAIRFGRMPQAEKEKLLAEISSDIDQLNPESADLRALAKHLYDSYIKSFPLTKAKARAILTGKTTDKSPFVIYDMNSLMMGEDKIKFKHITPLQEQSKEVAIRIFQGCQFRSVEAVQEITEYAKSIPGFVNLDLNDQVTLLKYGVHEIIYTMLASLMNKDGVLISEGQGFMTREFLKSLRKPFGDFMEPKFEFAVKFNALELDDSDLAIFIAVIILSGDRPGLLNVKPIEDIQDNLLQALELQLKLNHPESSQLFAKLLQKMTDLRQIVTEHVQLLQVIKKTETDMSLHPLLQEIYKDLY

In the assay the target is Peroxisome proliferator-activated receptor gamma (Homo sapiens) (UniProt P37231). Put plainly: qHTS assay to identify small molecule agonists of the peroxisome proliferator-activated receptor gamma (PPARg) signaling pathway (AID 743094). As to conditions: HEK293H PPARg-UAS-bla, beta-lactamase FRET ratio, 17 h; series mostly up to 57 µM; activation: at the top concentration. An excerpt:
U.S. Tox21 Program National Center for Advancing Translational Sciences [NCATS] NIH Chemical Genomics Center [NCGC] U.S. Environmental Protection Agency [EPA] National Institutes of Environmental Health Sciences [NIEHS] National Toxicology Program [NTP] U.S. Food and Drug Administration [FDA] Tox21 Assay Overview: The peroxisome proliferator-activated receptors (PPARs) are lipid-activated transcription factors of the nuclear receptor superfamily with three distinct subtypes namely PPAR alpha, PPAR delta (also called PPAR beta) and PPAR gamma (PPARg). All these subtypes heterodimerize with Retinoid X receptor (RXR) and these heterodimers regulate transcription of various genes. PPAR-gamma receptor (glitazone receptor) is involved in the regulation of glucose and lipid metabolism. To identify the compounds that activate PPAR-gamma signaling, GeneBLAzer PPAR gamma UAS-bla HEK293H cell line (Invitrogen, Carlsbad, CA, USA) containing a beta-lactamase reporter gene under control of the control of an upstream activator sequence (UAS) stably integrated into HEK293H cells was used to screen Tox21 compound library.
Tox21 Assay Protocol Summary: PPARg-bla cells were dispensed at 3000 cells/6uL/well in 1536-well black wall/clear bottom plates using a Multidrop Combi (Thermo Fisher Scientific, Waltham, MA) dispenser. After the assay plates were incubated at 37C and 5% CO2 for 5 h, 23 nL of compounds dissolved in DMSO, positive controls or DMSO only was transferred to the assay plate by a Pintool station (Kalypsys, San Diego, CA). The assay plates were incubated at 37C for 17 h. After 1 uL of LiveBLAzerTM B/G FRET substrate was added using a Bioraptr Flying Reagent Dispenser (FRD) workstation (Beckman Coulter, Indianapolis, IN, USA), the plates were incubated at room temperature for 1 h, and fluorescence intensity was measured by an Envision plate reader (PerkinElmer, Shelton, CT).
On the technique in general: qHTS replaces the single test concentration by a dilution series.
As to `N#CCCC#N`, the “activation” value was 2.93% (inactive).

`CCS(=O)(=O)C(C)(C)S(=O)(=O)CC`: the “activation” value was 1.18% (inactive).

On to `Cc1ncsc1CCCl`, for which the “activation” value is 6% (inactive).

Regarding `CCOC(=O)/C=C(C)/C=C/C[C@@H](C)CCCC(C)C`, the result was inactive.

Regarding `CCOP(=O)(N=C1SCCS1)OCC`, the “activation” value was -5.11% (inactive).

Take `CCCCc1c(C)nc(NCC)[nH]c1=O`: the “activation” value was -0.182% (inactive).

On to `CC1=NNC(=O)N(/N=C/c2cccnc2)C1`, for which the “activation” value was 4.65% (inactive).

As to `Cc1ccccc1CO[C@@H]1C[C@@]2(C(C)C)CC[C@]1(C)O2`, the “activation” value was 2.62% (inactive).

As for `CN(C)CCc1ccc(O)cc1`, the “activation” value is 2.15% (inactive).

Regarding `CCOP(=S)(OCC)SCSc1ccc(Cl)cc1`, the result was inactive.

For `Cc1cc(C)c(C(=O)P(=O)(C(=O)c2c(C)cc(C)cc2C)c2ccccc2)c(C)c1`, the “activation” value is 2.24% (inactive).

Turning to `CCC(C)(C)c1cc(-n2nc3ccccc3n2)c(O)c(C(C)(C)CC)c1`, the “activation” value was 1.16% [at 78.9 µM] (inactive).

As to `C=C(C)[C@@H]1CC=C(C=O)CC1`, the “activation” value is -7.63% (inactive).

In the case of `C[N+](C)=CCl`, the “activation” value was 1.97% (inactive).

In the case of `COc1cc(OC)nc(Oc2cccc(Oc3nc(OC)cc(OC)n3)c2C(=O)O)n1`, the “activation” value is 1.54% (inactive).

On to `CCN(CC)C(=O)[C@@H]1C=C2c3cccc4[nH]cc(c34)C[C@H]2N(C)C1`, for which the result was inactive.

Take `CC(C)CP(=S)(S)CC(C)C`: the “activation” value was 3.13% (inactive).

As to `O=C(Oc1ccc(Br)cc1)N1CCN2CCC1CC2`, the “activation” value is 2.96% (inactive).

Take `CCOC(=O)N(C)C(=O)CSP(=S)(OCC)OCC`: the “activation” value is -0.96% (inactive).

For the molecule `CC(C1CC1)C(O)(Cn1cncn1)c1ccc(Cl)cc1` (stereo not given), the “activation” value was -4.23% (inactive).

`CCOc1nc(C(Cl)(Cl)Cl)ns1`: the “activation” value is -0.0292% (inactive).

As to `OCCSCSCCO`, the “activation” value was 3.78% (inactive).

Turning to `CCOC(=O)CP(=O)(OCC)OCC`, the “activation” value was -4.59% (inactive).

In the case of `CS(=O)(=O)c1cc(C(F)(F)F)ccc1C(=O)c1cnoc1C1CC1`, the “activation” value was 10.4% (inactive).

With `CCCSC(=O)Cl`, the “activation” value was -8.72% [at 78.9 µM] (inactive).

`O=C1OC(c2ccc(O)c(S(=O)(=O)O)c2)(c2ccc(O)c(S(=O)(=O)O)c2)c2c(Br)c(Br)c(Br)c(Br)c21`: the “activation” value is -3.32% (inactive).

Regarding `O=C(N[C@H]1CN2CCC1CC2)c1cc2ccoc2cn1`, the “activation” value was 3.01% (inactive).

`c1coc(-c2nc3ccccc3[nH]2)c1`: the “activation” value is -2.93% (inactive).

In the case of `ClC(Cl)C(Cl)Cl`, the “activation” value is -0.398% [at 78.9 µM] (inactive).

For the molecule `CC1CCCCC1NC(=O)Nc1ccccc1` (stereo not given), the “activation” value was 3.5% (inactive).

For `CNC(=O)Oc1ccccc1C1OCCO1`, the “activation” value is 4.94% (inactive).

Consider `CCC1(c2ccccc2)C(=O)N=C(O)NC1=O` (stereo not given), for which the “activation” value is -6.38% (inactive).

Turning to `CC1(C(=O)Nc2ccc(O)c(Cl)c2Cl)CCCCC1`, the “activation” value is -4.83% (inactive).

On to `CC1(C)CON(Cc2ccccc2Cl)C1=O`, for which the “activation” value was -3.46% (inactive).

For the molecule `CCC1(c2ccccc2)C(=O)NC(=O)NC1=O`, the outcome was inactive.

Take `CC(C)COP(=O)(OCC(C)C)OCC(C)C`: the “activation” value is -1.43% (inactive).

For the molecule `CCCCOP(=O)(O)OCCCC`, the “activation” value was -0.064% (inactive).

For the molecule `Cc1ncc(CNC(=O)N(CCCl)N=O)c(N)n1`, the “activation” value is 2.51% (inactive).

As for `CC(=O)[C@H]1CC[C@H]2[C@@H]3CC[C@H]4C[C@H](O)CC[C@]4(C)[C@H]3C(=O)C[C@]12C`, the “activation” value was -2.89% (inactive).

For `[O]=[Cd]`, the outcome was inactive.
